Assay results taken from the supplement of paper PMC8728848.
Many of the other results were omitted from the sample, so the strongest signals are more common in it than they were.

Key:
Experiment in all cases: glycan array binding signal (z-score within array); higher = stronger binding
Conditions in all cases: glycan notation: IUPAC condensed, linker removed
[1] = biological target: Fuc(a1-2)Gal
Procedure, shortened: (§1)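 Glycan array data came from 3228 arrays in the Consortium for Functional Glycomics database, and only arrays with an available protein sequence were kept. Glycan names were put into IUPAC-condensed notation, and columns mapping to the same glycan were averaged. The binding signal is a within-array Z-score, averaged across arrays of one protein sequence run at different concentrations or buffers and across linkers. A negative Z-score can be read as non-binding.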

[2] = biological target: Fuc(a1-2)Gal(b1-3)GlcNAc
Procedure, shortened: as §1

[3] = biological target: Fuc(a1-2)Gal(b1-4)[Fuc(a1-3)]GlcNAc
Procedure, shortened: as §1

[4] = biological target: Fuc(a1-3)[Gal(b1-4)]GlcNAc
Procedure, shortened: as §1

[5] = biological target: Fuc(a1-3)[Gal3S(b1-4)]Glc6S
Procedure, shortened: as §1

[6] = biological target: Fuc(a1-3)[Gal3S(b1-4)]GlcNAc6S
Procedure, shortened: as §1

[7] = biological target: Fuc(b1-3)GlcNAc
Procedure, shortened: as §1

[8] = biological target: Gal(b1-3)Gal
Procedure, shortened: as §1

[9] = biological target: Gal(b1-4)GlcNAc(b1-6)GalNAc
Procedure, shortened: as §1

[10] = biological target: Gal3S(b1-4)GlcNAc
Procedure, shortened: as §1

[11] = biological target: Gal3S6S(b1-4)GlcNAc6S
Procedure, shortened: as §1

[12] = biological target: Gal4S(b1-4)GlcNAc
Procedure, shortened: as §1

[13] = biological target: Gal6S(b1-4)Glc6S
Procedure, shortened: as §1

[14] = biological target: GlcNAc(b1-3)Gal(b1-3)GalNAc
Procedure, shortened: as §1

[15] = biological target: Man(a1-3)[Man(a1-6)]Man
Procedure, shortened: as §1

[16] = biological target: Neu5Ac9Ac(a2-6)Gal(b1-4)GlcNAc
Procedure, shortened: as §1

B1: Fap1 (Streptococcus parasanguis) (protein)
chain: KATSKGTEEKQDSVRENLDKMISEAEVLNDMAARKLITLDAEQQLELMKSLVATQSQLEATKNLIGDPNATVADLQIAYTTLGNNTQALGNELIKLNPNGQIYAVLNNTEASRAATLRSTTTGTKTTFTISDFSNGGTQYYWAGGNANNLKNPISSISAVYDSATGKISWTVEYDPTTILKSPALKTLKTYTGIYIDTSSDSKLSTPTNVLIDGAATNPVTNFYGNGSKGIEYVSKGTTKGVTKHTITFDTAFSGRANDLADLEIKMLAATTLSDPHFYEDGSKGNYGRYNGQTAPYVIANDSGTAIGGYQVSGVNADSIPSDTT
B1 was tested, and the “glycan array binding signal (z-score)” value [1] was 1.54, the “glycan array binding signal (z-score)” value [2] was 0.203 and the “glycan array binding signal (z-score)” value [3] was 0.342. For the same binder, the “glycan array binding signal (z-score)” value [4] was 0.377, the “glycan array binding signal (z-score)” value [5] was 0.012 and the “glycan array binding signal (z-score)” value [6] was 2.23. The “glycan array binding signal (z-score)” value [7] was 0.144, the “glycan array binding signal (z-score)” value [8] was -0.318 and the “glycan array binding signal (z-score)” value [9] was 0.546. For the same binder, the “glycan array binding signal (z-score)” value [10] was -0.22, the “glycan array binding signal (z-score)” value [11] was 1.8 and the “glycan array binding signal (z-score)” value [12] was 1.82. The “glycan array binding signal (z-score)” value [13] was -0.521, the “glycan array binding signal (z-score)” value [14] was 2.08 and the “glycan array binding signal (z-score)” value [15] was 0.624. For the same binder, the “glycan array binding signal (z-score)” value [16] was 0.638.
